These results are taken from PubChem BioAssay AID612 (The Scripps Research Institute Molecular Screening Center, 2007).

Structures are written as SMILES. The whole screen tested about 62,000 compounds, of which about 420 (0.68%) were called active. Shown is part of a subset that was picked to be rich in actives. A number with no mark means an inactive call.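 The calls were made as follows: active = inhibition above the mean of all tested compounds plus 3 SD (cut at about 43% in these data); inactive = the rest.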

For orientation: inhibition means the relative decrease from the control value, in per cent.

This experiment deals with 5-hydroxytryptamine receptor 1A (Homo sapiens) (UniProt P08908). The experiment in a line: blockade of serotonin HTR1A receptor – cell-based, CHO, Ga15 NFAT-bla reporter, primary screen (AID 612).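 Also: receptor stimulated by 5-CT agonist at 100 nM near EC80; beta-lactamase reporter measured by ratiometric fluorescence of a cleavable substrate.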 The note with it: CHO 5-HT1a Ga15 NFAT-bla reporter, antagonist mode; at 10 µM; stronger effect = higher value.
Sequence of 5-hydroxytryptamine receptor 1A (Homo sapiens) (P08908 whole entry, looked up): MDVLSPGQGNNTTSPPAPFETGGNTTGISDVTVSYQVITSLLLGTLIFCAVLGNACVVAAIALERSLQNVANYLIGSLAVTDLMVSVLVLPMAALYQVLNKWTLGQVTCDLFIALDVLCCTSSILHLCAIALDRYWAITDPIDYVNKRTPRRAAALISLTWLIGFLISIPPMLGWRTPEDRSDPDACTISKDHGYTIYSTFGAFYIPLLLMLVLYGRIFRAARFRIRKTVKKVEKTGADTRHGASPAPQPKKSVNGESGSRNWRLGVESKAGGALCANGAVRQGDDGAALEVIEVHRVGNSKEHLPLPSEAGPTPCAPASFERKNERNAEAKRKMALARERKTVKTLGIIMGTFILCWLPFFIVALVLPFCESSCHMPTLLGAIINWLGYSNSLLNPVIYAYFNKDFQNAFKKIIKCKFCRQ
`C/C(=N\O)C1(C)N(O)C(C)(C)C(c2ccc(Br)cc2)=[N+]1[O-]` (centres undefined): the inhibition is -14.2%.
Consider `CN(C)CCCn1c(N)c(C#N)c2nc(C#N)c(C#N)nc21`, for which the inhibition was -28.3%.
As to `Cc1cc(C)n(-c2ccc(Cl)c(C(=O)O)n2)n1`, the inhibition is -12.6%.
As for `O=C(CN1CCOc2ccccc21)N1CCC(Cc2ccccc2)CC1`, the inhibition is 4.5%.
On to `CC(=O)C1C(c2cccc(Oc3ccccc3)c2)NC(=O)NC1(O)C(F)(F)F` (centres undefined), for which the inhibition is -16.2%.
With `O=C(Nc1ccc(-c2nnc(-c3ccccc3)o2)cc1)c1ccc(Br)o1`, the inhibition was -16.4%.
Consider `Cc1cccc(NC(=O)c2ccccc2NC(=O)C(C)(C)C)n1`, for which the inhibition was 1.6%.
Consider `COc1ccc(C(CNC(=O)c2cccnc2SC)N2CCOCC2)cc1` (centres undefined), for which the inhibition was 5.3%.
Turning to `C=CCSc1nnc(Cn2c(=O)sc3ccccc32)n1C`, the inhibition was -0.5%.
With `C=CCNc1nnc(C)c2ccccc12`, the inhibition is 0.9%.
Take `COc1ccccc1C(=O)Oc1ccc(N2C(=O)CCC2=O)cc1`: the inhibition is -3.5%.
For `CC1CCN(c2oc(-c3ccccc3F)nc2C#N)CC1`, the inhibition was 13.1%.
For `CCOC(=O)c1ccc(N2C(=O)CC(N3CC(C)OC(C)C3)C2=O)cc1` (centres undefined), the inhibition was 14%.
Regarding `CCN(CC)S(=O)(=O)c1cccc(C(=O)Nc2ccccc2)c1`, the inhibition is 16.2%.
On to `Cc1cccc2nc(CNc3ccc(F)cc3)cn12`, for which the inhibition was -11.2%.
For `c1ccc(-n2ncc3c2ncn2c(C4CCCCC4)nnc32)cc1`, the inhibition was -3.1%.
Regarding `COc1cc(C2C(C(=O)c3ccc(C)o3)=C(O)C(=O)N2CCc2ccccc2)ccc1O` (centres undefined), the inhibition is -1.1%.
Next, `CCOC(=O)N1CCN(C(=O)C2CCCN(c3ncnc4c3sc3cccc(F)c34)C2)CC1` (centres undefined): 7.8%; `Cc1ccc2c(C(=O)CN3CCCC3)c(C)[nH]c2c1`: 14.4%.
Consider `CCc1nnc(NC(=O)c2nc3nccc(C)n3n2)s1`, for which the inhibition is -1.7%.
Consider `Cc1ccc(C(=O)Nc2nnc(-c3cccs3)s2)cc1C`, for which the inhibition is -13.8%.
As for `C=CCn1c(SCn2nnc3ccccc3c2=O)nnc1-c1ccc(Cl)cc1`, the figure is -2.8%; as for `COc1ccc(CCN2C(=O)c3[nH]nc(-c4ccccc4O)c3C2c2ccc(C)cc2)cc1OC` (centres undefined), 54.6% (active).
As for `Nc1nonc1-c1nc2ccccc2n1CCC(=O)O`, the inhibition is -21.2%.
Take `CN(C)/C=C1\C=C(c2ccccc2)OC1=O`: the inhibition is -8.2%.
Regarding `CCCC(=O)Nc1ccc(Cl)c(NC(=O)c2ccc(Br)o2)c1`, the inhibition was -5.8%.
Consider `Cc1noc(C)c1S(=O)(=O)N1CCCC(C(=O)Nc2nccs2)C1` (centres undefined), for which the inhibition was -3.8%.
For the compound `CCOC(=O)CN1CC23C=CC(O2)C(C(=O)Nc2ccc(F)cc2)C3C1=O` (centres undefined), the inhibition is -5.1%.
As to `Clc1ccc(C=NC23CN4CN(CN(C4)C2)C3)cc1`, the inhibition was -6.9%.
As for `COc1ccc(OC)c(S(=O)(=O)N(C)CC(=O)N2CCN(c3ccccc3)CC2)c1`, the inhibition was -11.1%.
For `N#CC1=C(N)C(C#N)(C#N)[C@H](c2ccsc2)[C@H]2COCC=C12`, the inhibition was -8.8%.
`COc1cc2[nH]c(=S)n(CCN3CCCCC3C)c(=O)c2cc1OC` (centres undefined): the inhibition was 2.5%.
On to `CCn1c(=O)cc(OCC(=O)NCCCN2CCN(c3cccc(Cl)c3)CC2)c2ccccc21`, for which the inhibition was 50.4% (active).
With `CN1C(=O)CC(N2CCN(c3ccccn3)CC2)C1=O` (centres undefined), the inhibition was -2.2%.
Next, `CCn1nnc(NC(=O)c2cc(Cl)c(OC)c(Cl)c2)n1`: -4.7%; `CC1(C)C(=O)C2(CCCCC2)C(=O)OC1c1cccs1` (centres undefined): -2.8%.
In the case of `COc1ccc(C2OC(=O)CC2C(=O)NC(C)C)cc1` (centres undefined), the inhibition is -3.4%.
As for `Cc1ccc(C2(c3ccc(C)cc3)NC(=O)N(Cc3c(C)noc3C)C2=O)cc1`, the figure is 1.9%; as for `COc1ccccc1-n1nnnc1S(=O)(=O)Cc1ccc(Cl)cc1`, 82.7% (active).
On to `CCOc1cc(/C=N/n2cnnc2)c(Br)cc1O`, for which the inhibition was -8.1%.
Turning to `O=C(Nn1cc(C(=O)N2CCN(c3ccccc3F)CC2)c2ccccc2c1=O)c1cnccn1`, the inhibition is 0.3%.
As for `COc1ccc2[nH]c3c(=O)n(Cc4ccco4)cnc3c2c1`, the figure is 6%.
For the compound `CCN1CCN(Cc2c(O)ccc3c(=O)c(-c4ccc(OC)c(OC)c4)c(C(F)(F)F)oc23)CC1`, the inhibition is 4.3%.
On to `O=C(OCC(O)C(O)COC(=O)c1ccccc1)c1ccccc1` (centres undefined), for which the inhibition was -11.9%.
`Cc1ccc(-c2noc(CN3CCN(Cc4ccccc4)CC3)n2)cc1`: the inhibition is -3.3%.
On to `CCn1c(CSc2nncn2-c2ccc(OC)cc2)nc2cc(S(=O)(=O)N(C)C)ccc21`, for which the inhibition was 0.4%.
Consider `CC(=O)c1c(N)n(C)c(=O)n(C)c1=O`, for which the inhibition was 1.2%.
`O=C(Cn1cnc2c(nnn2Cc2ccc(F)cc2)c1=O)NCc1ccc2c(c1)OCO2`: the inhibition was 2%.
As to `O=C(O)c1cscn1`, the inhibition was -20.4%.
With `CN1CCN(C(=O)C2C3C=CC(C3)C2C(=O)O)CC1` (centres undefined), the inhibition is -4%.
On to `Cc1ccc(C)c(NC(=O)C2CC(=O)N(C(C)C)C2)c1` (centres undefined), for which the inhibition was -1.5%.
As for `O=C(COc1ccc(S(=O)(=O)NCCc2ccccc2)cc1)N1CCCC1`, the figure is -0.2%; as for `O=C(C1CC1)N1CCN=C1SCc1ccc(Cl)cc1`, 13%; as for `c1ccc(-c2cn3cccnc3n2)cc1`, -0.3%.
